# MITF primary: inhibitors of human MITF; O75030; inhibition, % at 2.6 µM; AID 1259374; 0.91% of 650,000 active; AlphaScreen MITF homodimerization, bead proximity signal; in the data active = inhibition above about 50%;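 note: 0% = vehicle wells with protein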
# TEAD-YAP block: TEAD-YAP interaction inhibition. 1.4% of 640,000 active. HEK-TIYL cells, TEAD-Gal4/YAP UAS-luciferase luminescence. inhibition, % at 9.12 µM; in the data active = inhibition above about 32%;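 note: 0% = median of test compound wells and 100% = reference inhibitor wells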
# FBW7 activator: human FBW7 E3 ligase activation, primary screen. Q969H0. AlphaScreen FBW7–phospho-cyclin E peptide binding, activator screen. normalized activity (activation), % at 26.1 µM. 0.13% of 650,000 active; in the data active = normalized activity above about 1.9%;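 note: purified mutant Fbw7 with reduced substrate affinity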
# Target sequence (Q969H0 whole entry, looked up): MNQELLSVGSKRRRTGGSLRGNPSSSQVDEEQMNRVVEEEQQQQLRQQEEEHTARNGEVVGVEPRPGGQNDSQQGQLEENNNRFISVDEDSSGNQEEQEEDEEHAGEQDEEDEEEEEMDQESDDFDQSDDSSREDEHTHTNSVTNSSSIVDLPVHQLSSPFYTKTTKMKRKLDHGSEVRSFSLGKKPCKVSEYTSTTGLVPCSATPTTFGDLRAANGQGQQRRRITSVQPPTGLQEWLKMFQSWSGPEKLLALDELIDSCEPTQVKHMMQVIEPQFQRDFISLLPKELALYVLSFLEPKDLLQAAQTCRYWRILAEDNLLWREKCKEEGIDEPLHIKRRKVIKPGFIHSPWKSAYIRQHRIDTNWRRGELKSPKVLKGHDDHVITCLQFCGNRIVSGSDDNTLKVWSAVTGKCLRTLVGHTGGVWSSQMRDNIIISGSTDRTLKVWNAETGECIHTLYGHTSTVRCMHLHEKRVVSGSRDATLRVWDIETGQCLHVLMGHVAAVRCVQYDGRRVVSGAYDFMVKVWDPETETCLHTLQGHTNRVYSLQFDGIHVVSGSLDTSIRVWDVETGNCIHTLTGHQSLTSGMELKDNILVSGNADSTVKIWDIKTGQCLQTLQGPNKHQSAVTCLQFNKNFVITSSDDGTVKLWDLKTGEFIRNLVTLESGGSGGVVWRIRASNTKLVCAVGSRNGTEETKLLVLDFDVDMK
# GPR151 ag: human GPR151 activation; Q8TDV0; PathHunter beta-arrestin GPR151 cells, luminescence; activation, % at 11.2 µM; 1% of 650,000 active; AID 1508602; in the data active = activation above about 4.9%;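 note: 0% = median of compound wells and 100% = cells with positive control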
# Active calls of the source: *. Only some compounds are listed: those with a hit (about 3.5% of all), similar ones and a draw of the others.
SMILES,MITF primary,TEAD-YAP block,FBW7 activator,GPR151 ag
CC(Cc1cnccn1)NC(=O)CCc1nnc(CCC2CCCCC2)o1 (configuration not stated),2.4,4.4,0.1,1.7
COCCNC(=O)CNC(=O)c1nn(-c2ccc(OC)c(Cl)c2)c(=O)c2ccccc12,9.5,-6.8,0.0,0.1
CC(=O)N1CCc2c(sc(NC(=O)CCc3ccccc3)c2C(N)=O)C1,9.2,51.2*,0.0,-0.5
Cc1cc(OCC(=O)Nc2cccnc2)cc(C)c1Br,4.7,2.6,0.0,-1.6
COC(=O)c1ccc(CSc2nc(C)cc(=O)[nH]2)cc1,-8.8,4.2,-0.1,-0.5
CCOC(=O)c1sc(NC(=O)CN2CCCCC2C)c(C(=O)OCC)c1C (configuration not stated),24.4,0.2,0.0,-1.4
O=C1NC(=O)C(=Cc2cc(O)c(O)c(Br)c2)C(=O)N1,57.8*,3.8,-0.3,1.6
Cc1cccc(N2C(=O)c3ccc(C(=O)Nc4cc(C(=O)O)cc(C(=O)O)c4)cc3C2=O)c1C,5.1,12.7,0.1,2.0
O=C(Nc1cccc(OC(=O)c2cccc(S(=O)(=O)N3CCOCC3)c2)c1)c1ccc(Br)cc1,5.6,34.7*,0.0,1.0
COC(=O)c1c(C)oc2cc(C)c(NS(=O)(=O)c3ccc(Br)cc3)cc12,1.7,34.1*,0.0,-0.4
CCN(c1ccccc1)S(=O)(=O)c1ccc(C(=O)Nc2ccc(C(C)=O)cc2)cc1,8.0,7.3,2.3*,2.8
CCOc1ccc(CN2CCN(Cc3cnc(N4CCOCC4)s3)CC2CCO)cc1 (configuration not stated),2.0,5.9,0.1,-0.3
CC(=O)Nc1ccc(S(=O)(=O)N2c3ccccc3C(C)=CC2(C)C)cc1,-0.1,58.1*,0.1,0.2
O=C(NC(=S)Nc1ccc2oc(-c3ccccc3)nc2c1)c1cncc(Br)c1,3.7,-3.0,0.1,0.3
CCOc1ccccc1OCC(=O)N/N=C/c1ccccc1O,-5.8,58.7*,-1.7,0.4
CC(=O)c1ccc(Nc2ccc(-c3ccccc3F)nn2)cc1,2.1,57.1*,-0.1,-0.3
c1ccc(CNc2ccc3ncc(-c4ccco4)n3n2)nc1,-11.2,52.6*,-1.1,0.4
Nc1c(C(=O)Nc2ccccc2)sc2nc3c(cc12)CCC3,-8.4,29.9,0.0,1.9
O=C(O)c1cc([N+](=O)[O-])c(Br)s1,28.4,8.0,0.1,2.6
CC1=C(C#N)C(c2ccccc2Cl)C2=C(CC(c3ccccc3)CC2=O)N1 (configuration not stated),1.0,32.7*,0.2,-0.6
Cc1cc([N+](=O)[O-])ccc1NC(=O)Cc1ccc(F)cc1,-7.3,7.6,-0.1,-0.1
Nc1ncnc(N/N=C/c2cccc(Br)c2)c1[N+](=O)[O-],17.9,35.7*,0.1,-3.9
O=C(CN1CC(=O)N2CCCC2C1=O)NCc1ccccc1 (configuration not stated),11.8,4.8,0.2,-2.0
CC1=C(C(=O)Nc2ccc(Br)cn2)C(c2ccsc2)C2=C(CC(C)(C)CC2=O)N1 (configuration not stated),-0.5,52.0*,0.2,1.2
CC(=O)Nc1ccnn1C1CCN(Cc2cnc(-c3ccccc3C)nc2)CC1,8.9,40.9*,0.0,-1.9
SMILES,MITF primary,TEAD-YAP block,FBW7 activator,GPR151 ag
CC12CCC(C(=O)Nc3ccc4c(c3)OCCO4)(CC1=O)C2(C)C (configuration not stated),2.1,62.3*,-0.2,-0.4
Oc1ccccc1C(Nc1ncccn1)c1ccc2cccnc2c1O (configuration not stated),28.4,33.5*,-0.6,4.2
Cc1ccc(S(=O)(=O)NCc2nnc(N)s2)cc1,-7.0,-6.6,0.0,-1.1
N[C@H](Cc1ccc(Cl)cc1)c1nc2ncc(-c3ccncc3)cc2[nH]1,13.8,20.8,-0.6,-0.7
CCOc1ccccc1N1C(=O)NC2CC1(C)Oc1ccc(Br)cc12 (configuration not stated),-20.9,-2.5,3.3*,0.3
COc1cccc(C(=O)/C=C\Nc2ccc(C)cc2)c1,-1.3,59.5*,0.0,-6.7
CCOc1ccccc1OCC(=O)N/N=C(/C)c1ccc(Cl)cc1,9.2,69.2*,0.4,0.4
O=C(O)c1cccc(-n2cccc2/C=C2/NC(=O)N(c3cccc(Cl)c3)C2=O)c1,20.8,4.7,0.0,0.3
Cn1c(=O)c2c(nc(SCc3ccccn3)n2C)n(C)c1=O,12.7,13.0,0.1,0.4
CCOC(=O)c1oc2c(O)c(O)ccc2c(=O)c1-c1nncn1-c1ccccc1,82.4*,1.4,-1.3,0.3
CCOC(=O)c1c(C)oc2ccc(NS(=O)(=O)c3ccc(C)cc3)cc12,0.3,34.0*,-0.1,0.4
Cc1ccc(NC(=O)c2cnn3c(C(F)(F)F)cc(-c4ccco4)nc23)cc1C,21.5,1.1,0.7,-0.9
CCOC(=O)N1CCc2c(sc(N)c2C(=O)Nc2ccccc2OCC)C1,-7.4,32.1*,0.0,-1.7
COc1ccccc1N(CCC#N)C(=O)CCl,3.5,17.6,0.0,0.0
Cn1nnnc1SCc1nnc(-c2ccccc2)o1,-2.9,-25.1,-0.2,0.9
C=CCOC(=O)C1=C(C)Nc2nnnn2C1c1cccc(OC)c1 (configuration not stated),12.4,50.5*,0.0,-0.8
Fc1cccc(-c2cnc3ccc(NCCc4cccnc4)nn23)c1,20.0,65.1*,-0.2,1.7
Cc1cc(C(=O)Nc2ccc3c(c2)OCCO3)cs1,9.8,40.7*,0.0,-4.6
Cc1c(C(=O)O)ccc2c1N[C@@H](c1ccc(F)cc1)[C@H]1CC=C[C@@H]21,63.6*,-11.8,-0.6,-0.2
Cc1ccc(C(=O)N2CCN(c3ccc([N+](=O)[O-])cc3)CC2)c(Cl)c1,-3.9,34.6*,-0.2,-0.8
CN(CCc1ccccn1)Cc1cc2c(cc1[N+](=O)[O-])OCO2,8.0,-8.8,-0.1,0.9
COc1ccc(CN2CCN(c3ccccc3)CC2)c(OC)c1OC,26.6,-6.6,-0.1,-0.1
COc1cc(C2C3=C(CC(C)(C)CC3=O)Nc3ncnn32)ccc1OC(F)F (configuration not stated),12.4,5.7,0.0,0.3
COc1ccc(NC(=O)CSc2nc3cc4c(cc3cc2C#N)OCCO4)c(OC)c1,24.8,83.5*,0.1,-0.7
COc1cccc(CNC(=O)c2cc(-c3ccncc3)nc3ccccc23)c1,6.1,5.7,-0.2,-1.3
SMILES,MITF primary,TEAD-YAP block,FBW7 activator,GPR151 ag
COCCOC(=O)C1=C(C)NC2=C(C(=O)CC(c3ccc(OC)c(OC)c3)C2)C1c1cccc(C)c1 (configuration not stated),4.4,43.2*,0.0,1.2
COc1ccccc1Cn1c(=S)[nH]c2cc(C(=O)N3CCN(c4cccc(Cl)c4)CC3)ccc2c1=O,5.3,-4.5,0.0,0.1
Cc1ccc(NC(=O)c2sc3ncnc(N4CCN(c5ccccc5F)CC4)c3c2C)c(Br)c1,24.4,-4.7,2.0*,1.0
CC(C)c1ccc(/C=C/c2cc(=O)n3ccsc3n2)cc1,-5.5,5.1,0.1,-1.1
COc1ccc(OC)c(Nc2nnc(Cc3cccnc3)c3ccccc23)c1,-13.1,-5.6,-0.3,-1.0
COC(=O)/C(C#N)=C/c1c(Oc2ccc(F)cc2)nc2c(C)cccn2c1=O,-0.6,5.3,0.0,-0.7
Cc1nc2nc(CN)nn2c(C)c1CCC(=O)Nc1ccc(CN2CCCCC2)cc1,7.4,-3.5,-0.3,-1.0
CCc1ccc(S(=O)(=O)Nc2ccc3oc(C)c(C(=O)OC)c3c2)cc1,-5.3,60.1*,-0.2,3.3
CCOc1ccccc1C1CC(=O)NC(SCC(=O)OC)=C1C#N (configuration not stated),7.1,59.4*,-0.1,0.1

# From PubChem BioAssay
